Each compound was assayed against Tyrosine-protein kinase ABL2 (Homo sapiens) (UniProt P42684). Conditions: at 10 µM.
Chain of Tyrosine-protein kinase ABL2 (Homo sapiens) (P42684 whole entry): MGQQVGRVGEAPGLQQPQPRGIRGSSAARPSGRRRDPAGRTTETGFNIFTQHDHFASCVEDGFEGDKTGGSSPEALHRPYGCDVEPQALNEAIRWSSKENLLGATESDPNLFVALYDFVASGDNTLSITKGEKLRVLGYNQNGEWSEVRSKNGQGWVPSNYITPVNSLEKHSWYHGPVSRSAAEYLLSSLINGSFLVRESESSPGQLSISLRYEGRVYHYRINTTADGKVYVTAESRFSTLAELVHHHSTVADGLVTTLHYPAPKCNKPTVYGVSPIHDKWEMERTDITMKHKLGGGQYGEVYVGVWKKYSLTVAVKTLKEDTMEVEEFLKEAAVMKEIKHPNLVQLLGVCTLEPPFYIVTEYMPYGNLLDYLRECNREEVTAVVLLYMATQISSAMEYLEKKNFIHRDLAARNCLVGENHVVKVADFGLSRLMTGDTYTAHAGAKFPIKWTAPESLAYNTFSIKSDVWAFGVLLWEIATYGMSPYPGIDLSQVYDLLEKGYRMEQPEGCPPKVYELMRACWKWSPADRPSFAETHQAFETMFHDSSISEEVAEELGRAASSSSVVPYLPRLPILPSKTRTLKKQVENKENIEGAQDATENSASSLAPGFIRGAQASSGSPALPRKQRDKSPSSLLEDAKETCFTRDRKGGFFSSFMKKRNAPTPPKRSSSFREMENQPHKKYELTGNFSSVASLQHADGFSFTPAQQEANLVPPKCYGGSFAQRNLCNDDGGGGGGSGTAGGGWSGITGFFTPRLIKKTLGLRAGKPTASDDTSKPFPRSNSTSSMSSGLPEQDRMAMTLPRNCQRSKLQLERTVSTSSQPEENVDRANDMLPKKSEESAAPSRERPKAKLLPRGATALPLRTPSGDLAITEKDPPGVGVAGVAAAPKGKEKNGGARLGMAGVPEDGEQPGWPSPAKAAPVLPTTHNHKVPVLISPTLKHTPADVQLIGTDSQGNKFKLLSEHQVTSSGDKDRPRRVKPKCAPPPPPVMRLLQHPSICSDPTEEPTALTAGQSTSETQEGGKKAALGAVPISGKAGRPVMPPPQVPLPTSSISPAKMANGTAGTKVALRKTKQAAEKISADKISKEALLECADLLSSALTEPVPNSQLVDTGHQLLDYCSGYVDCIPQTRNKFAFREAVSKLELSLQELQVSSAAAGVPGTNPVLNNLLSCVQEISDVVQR
Compound `O=C1NC(=O)c2c1c1c3ccccc3[nH]c1c1[nH]c3cc(Br)ccc3c21` has a residual activity of 87%.
`O=C(Nc1cccc(Nc2cc(Nc3cccc(C(F)(F)F)c3)ncn2)c1)C1CC1` was tested, and the residual activity was 90%.
In the case of `N#CCCc1ccc2c(c1)-c1[nH]c3ccc([N+](=O)[O-])cc3c1CC(=O)N2`, the residual activity is reported as 17%.
In the case of `Nc1nc(Nc2ccc(S(N)(=O)=O)cc2)nn1C(=S)Nc1c(F)cccc1F`, the residual activity is reported as -2%.
`Nc1cccc(-c2cc3c(Oc4cccc(O)c4)ncnc3[nH]2)c1` gave a residual activity of -2%.
For `Cc1cc2ncc(-c3ccccc3)nc2cc1C`, the residual activity was 103%.
`CO[C@@H]1[C@H](N(C)C(=O)c2ccccc2)C[C@H]2O[C@]1(C)n1c3ccccc3c3c4c(c5c6ccccc6n2c5c31)C(=O)NC4` showed a residual activity of 45%.
For `CC(=O)c1ccc(N2CCOCC2)cc1O`, the residual activity was 102%.
`COc1ccc(C(=O)Nc2sc3c(c2C(N)=O)CCCC3)cc1OC` showed a residual activity of 101%.
`CO[C@H]1[C@@H](OC)C[C@H](C)[C@@H](OC)C2=CC(=O)C=C(NC(=O)/C(C)=C/C=C/[C@H](OC)[C@@H](OC(N)=O)/C(C)=C/[C@@H]1C)C2=O` was tested, and the residual activity was 105%.
`O=C1NC(=O)c2cc(Nc3ccc(F)cc3)c(Nc3ccc(F)cc3)cc21` showed a residual activity of 58%.
Work on `Oc1n[nH]c2nnc(-c3c(-c4ccccc4)nn4ccccc34)cc12` yielded a residual activity of 64%.
Work on `O=Nc1c(-c2c(O)[nH]c3ccccc23)[nH]c2ccccc12` yielded a residual activity of 28%.
Compound `c1ccc(-c2n[nH]c3c2oc2ccccc23)cc1` has a residual activity of 93%.

These compounds were tested against T1, Aurora kinase A (Homo sapiens) (UniProt O14965). Conditions: at 1 µM.
T1 sequence (whole entry): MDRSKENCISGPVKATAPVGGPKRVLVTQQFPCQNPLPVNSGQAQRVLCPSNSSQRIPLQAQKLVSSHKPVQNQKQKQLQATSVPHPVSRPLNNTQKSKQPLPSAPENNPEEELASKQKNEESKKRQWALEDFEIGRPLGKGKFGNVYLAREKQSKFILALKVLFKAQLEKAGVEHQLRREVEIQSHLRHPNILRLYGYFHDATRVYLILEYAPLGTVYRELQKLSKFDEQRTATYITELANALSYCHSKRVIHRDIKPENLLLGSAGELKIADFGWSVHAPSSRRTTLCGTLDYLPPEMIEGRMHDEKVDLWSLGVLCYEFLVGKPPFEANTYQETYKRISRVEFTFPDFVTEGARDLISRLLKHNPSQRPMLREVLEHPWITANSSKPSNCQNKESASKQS
With `CCN(CC)CCCCN1c2ccccc2Oc2ccc(Cl)cc21` the residual activity was 97%.
With `O=[N+]([O-])c1ccc(-c2nc(-c3ccc(F)cc3)c(-c3ccncc3)[nH]2)cc1` the residual activity was 103%.
`Cc1ccc(S(=O)(=O)/C=C/C#N)cc1` showed a residual activity of 118%.
`COc1cc2ncnc(Nc3ccc(NC(=O)c4ccccc4)cc3)c2cc1OC` showed a residual activity of 18%.
`Cn1nc2c3c(cccc31)C(=O)c1ccccc1-2` was tested, and the residual activity was 79%.
`Cc1nc2cc3nc(-c4cccs4)cnc3cc2n1C` was tested, and the residual activity was 88%.
`COc1cc2ncnc(N3CCN(C(=O)Nc4ccc(Oc5ccccc5)cc4)CC3)c2cc1OC` showed a residual activity of 51%.
Work on `CC(C)n1cnc2/c(=N/c3cccc(Cl)c3)nc(NCCO)[nH]c21` yielded a residual activity of 88%.
`Cc1cc(Nc2nc(-c3ccccc3)nc3ccccc23)n[nH]1` gave a residual activity of 1%.
`Cc1cncc2cccc(S(=O)(=O)N3CCCN(C(=O)CN)C[C@H]3C)c12` was tested, and the residual activity was 64%.
For `Cc1cccc(-c2[nH]c(C(C)(C)C)nc2-c2ccc3c(c2)OCO3)n1`, the residual activity was 93%.
Compound `N#Cc1cnc2cnc(NCc3cccnc3)cc2c1Nc1ccc(F)c(Cl)c1` has a residual activity of 31%.
Compound `COc1ccc(S(=O)(=O)N(CCO)c2ccccc2CN(C)C/C=C/c2ccc(Cl)cc2)cc1` has a residual activity of 122%.
`c1ccc2c(-c3ccncc3)c[nH]c2c1` was tested, and the residual activity was 99%.
In the case of `c1ccc(-c2n[nH]cc2-c2ccnc3ccccc23)nc1`, the residual activity is reported as 99%.
With `O=C1Nc2cc(Br)ccc2/C1=C1/Nc2ccccc2/C1=N\O` the residual activity was 31%.
In the case of `COc1ccc(OC)c2c(=S)c3ccccc3[nH]c12`, the residual activity is reported as 116%.
For `COc1cc2ncc(-c3ccccc3)nc2cc1OC`, the residual activity was 83%.
For `O=C1NC(=O)c2c1c1c3ccccc3[nH]c1c1[nH]c3cc(Br)ccc3c21`, the residual activity was 93%.
`O=C(Nc1cccc(Nc2cc(Nc3cccc(C(F)(F)F)c3)ncn2)c1)C1CC1` was tested, and the residual activity was 95%.
Work on `N#CCCc1ccc2c(c1)-c1[nH]c3ccc([N+](=O)[O-])cc3c1CC(=O)N2` yielded a residual activity of 61%.
`Nc1nc(Nc2ccc(S(N)(=O)=O)cc2)nn1C(=S)Nc1c(F)cccc1F` showed a residual activity of 1%.
`Nc1cccc(-c2cc3c(Oc4cccc(O)c4)ncnc3[nH]2)c1` was tested, and the residual activity was 28%.
In the case of `Cc1cc2ncc(-c3ccccc3)nc2cc1C`, the residual activity is reported as 77%.
For `CO[C@@H]1[C@H](N(C)C(=O)c2ccccc2)C[C@H]2O[C@]1(C)n1c3ccccc3c3c4c(c5c6ccccc6n2c5c31)C(=O)NC4`, the residual activity was -3%.
Compound `CC(=O)c1ccc(N2CCOCC2)cc1O` has a residual activity of 109%.
`COc1ccc(C(=O)Nc2sc3c(c2C(N)=O)CCCC3)cc1OC` was tested, and the residual activity was 93%.
For `CO[C@H]1[C@@H](OC)C[C@H](C)[C@@H](OC)C2=CC(=O)C=C(NC(=O)/C(C)=C/C=C/[C@H](OC)[C@@H](OC(N)=O)/C(C)=C/[C@@H]1C)C2=O`, the residual activity was 77%.
`O=C1NC(=O)c2cc(Nc3ccc(F)cc3)c(Nc3ccc(F)cc3)cc21` showed a residual activity of 89%.
`Oc1n[nH]c2nnc(-c3c(-c4ccccc4)nn4ccccc34)cc12` was tested, and the residual activity was 104%.
`O=Nc1c(-c2c(O)[nH]c3ccccc23)[nH]c2ccccc12` was tested, and the residual activity was 7%.
`N#CC(C#N)=C(N)/C(C#N)=C/c1ccc(O)cc1` showed a residual activity of 83%.
`c1ccc(-c2n[nH]c3c2oc2ccccc23)cc1` gave a residual activity of 53%.

The compounds below were run against T1, Aurora kinase A (Homo sapiens). Conditions: at 10 µM.
For `CCN(CC)CCCCN1c2ccccc2Oc2ccc(Cl)cc21`, the residual activity was 140%.
`O=[N+]([O-])c1ccc(-c2nc(-c3ccc(F)cc3)c(-c3ccncc3)[nH]2)cc1` gave a residual activity of 109%.
Work on `Cc1ccc(S(=O)(=O)/C=C/C#N)cc1` yielded a residual activity of 103%.
`COc1cc2ncnc(Nc3ccc(NC(=O)c4ccccc4)cc3)c2cc1OC` was tested, and the residual activity was 12%.
Compound `Cn1nc2c3c(cccc31)C(=O)c1ccccc1-2` has a residual activity of 74%.
In the case of `Cc1nc2cc3nc(-c4cccs4)cnc3cc2n1C`, the residual activity is reported as 69%.
`COc1cc2ncnc(N3CCN(C(=O)Nc4ccc(Oc5ccccc5)cc4)CC3)c2cc1OC` was tested, and the residual activity was 48%.
Compound `CC(C)n1cnc2/c(=N/c3cccc(Cl)c3)nc(NCCO)[nH]c21` has a residual activity of 47%.
`Cc1cc(Nc2nc(-c3ccccc3)nc3ccccc23)n[nH]1` gave a residual activity of 0%.
`Cc1cncc2cccc(S(=O)(=O)N3CCCN(C(=O)CN)C[C@H]3C)c12` showed a residual activity of 36%.
`N#Cc1cnc2cnc(NCc3cccnc3)cc2c1Nc1ccc(F)c(Cl)c1` showed a residual activity of 24%.
Compound `COc1ccc(S(=O)(=O)N(CCO)c2ccccc2CN(C)C/C=C/c2ccc(Cl)cc2)cc1` has a residual activity of 127%.
`c1ccc2c(-c3ccncc3)c[nH]c2c1` was tested, and the residual activity was 76%.
In the case of `c1ccc(-c2n[nH]cc2-c2ccnc3ccccc23)nc1`, the residual activity is reported as 103%.
In the case of `O=C1Nc2cc(Br)ccc2/C1=C1/Nc2ccccc2/C1=N\O`, the residual activity is reported as 25%.
For `COc1ccc(OC)c2c(=S)c3ccccc3[nH]c12`, the residual activity was 90%.
`COc1cc2ncc(-c3ccccc3)nc2cc1OC` was tested, and the residual activity was 98%.
With `O=C1NC(=O)c2c1c1c3ccccc3[nH]c1c1[nH]c3cc(Br)ccc3c21` the residual activity was 75%.
`O=C(Nc1cccc(Nc2cc(Nc3cccc(C(F)(F)F)c3)ncn2)c1)C1CC1` showed a residual activity of 82%.
Compound `N#CCCc1ccc2c(c1)-c1[nH]c3ccc([N+](=O)[O-])cc3c1CC(=O)N2` has a residual activity of 37%.
Compound `Nc1nc(Nc2ccc(S(N)(=O)=O)cc2)nn1C(=S)Nc1c(F)cccc1F` has a residual activity of 10%.
For `Nc1cccc(-c2cc3c(Oc4cccc(O)c4)ncnc3[nH]2)c1`, the residual activity was 1%.
Compound `Cc1cc2ncc(-c3ccccc3)nc2cc1C` has a residual activity of 96%.
`CO[C@@H]1[C@H](N(C)C(=O)c2ccccc2)C[C@H]2O[C@]1(C)n1c3ccccc3c3c4c(c5c6ccccc6n2c5c31)C(=O)NC4` showed a residual activity of -2%.
`CC(=O)c1ccc(N2CCOCC2)cc1O` gave a residual activity of 100%.
With `COc1ccc(C(=O)Nc2sc3c(c2C(N)=O)CCCC3)cc1OC` the residual activity was 96%.
Compound `CO[C@H]1[C@@H](OC)C[C@H](C)[C@@H](OC)C2=CC(=O)C=C(NC(=O)/C(C)=C/C=C/[C@H](OC)[C@@H](OC(N)=O)/C(C)=C/[C@@H]1C)C2=O` has a residual activity of 86%.
In the case of `O=C1NC(=O)c2cc(Nc3ccc(F)cc3)c(Nc3ccc(F)cc3)cc21`, the residual activity is reported as 79%.
`Oc1n[nH]c2nnc(-c3c(-c4ccccc4)nn4ccccc34)cc12` showed a residual activity of 93%.
`O=Nc1c(-c2c(O)[nH]c3ccccc23)[nH]c2ccccc12` gave a residual activity of 0%.
`N#CC(C#N)=C(N)/C(C#N)=C/c1ccc(O)cc1` showed a residual activity of 85%.
For `c1ccc(-c2n[nH]c3c2oc2ccccc23)cc1`, the residual activity was 31%.
